Bioassay records: PubChem, Sanford-Burnham Center for Chemical Genomics
ER stress surv: protection against thapsigargin ER stress killing – CSM14.1 cells, ATP luminescence, primary screen; CSM14.1 thapsigargin ER stress survival; relative survival (cellular ATP), % at 15 µg/mL (by protocol); AID 1010, 2008; 48,000 compounds, 0.33% hits;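 active means survival measured by cellular ATP above 50% at 15 µg/ml in the first screen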;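 further: cell death triggered by about 15 µM thapsigargin; ATP read 24 h after thapsigargin was added; plate controls were thapsigargin with DMSO for no effect and DMSO without thapsigargin for full effect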
The depositor's hits bear a star. This excerpt belongs to a sample that is enriched for hits.

SMILES	ER stress surv
O=C(COc1ccc(Cl)cc1)N1CCN(Cc2cccc(F)c2)CC1	-2.3
COc1ccc(CN2CCN(C(=O)COc3ccc(Cl)cc3)CC2)cc1OCc1ccccc1	69.2*
COc1ccc(CN2CCN(Cc3ccc(SC)cc3)CC2)cc1	-3.4
CCCC1(c2ccccc2)C(=O)NC(=O)NC1=O	10.5
COc1ccc(Br)cc1CN1CCN(C(=O)COc2ccc(Cl)cc2)CC1	23.5
